Reference: PMC5540273 (PLoS ONE, 2017)

Legend:
Conditions in all cases: concentration: 1 μM, replicates: in singlicate; n = 1
MKNK1 = tested on: MKNK1
MKNK2 = tested on: MKNK2
MLCK = tested on: T1, MLCK
T1 construct: gene MYLK3

MLK1 = tested on: T2, MLK1
T2 construct: gene MAP3K9

MLK2 = tested on: MLK2
MLK3 = tested on: MLK3
MRCKA = tested on: MRCKA
MRCKB = tested on: T3, MRCKB
T3 construct: gene CDC42BPB

MST1R = tested on: MST1R
MST1 = tested on: T4, MST1
T4 construct: gene STK4

MST2 = tested on: T5, MST2
T5 construct: gene STK3

MST3 = tested on: T6, MST3
T6 construct: gene STK24

MST4 = tested on: MST4
MTOR = tested on: MTOR
MUSK = tested on: MUSK
MYLK2 = tested on: MYLK2
MYLK4 = tested on: MYLK4
MYLK = tested on: MYLK
MYO3A = tested on: MYO3A
MYO3B = tested on: MYO3B
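Further: KINOMEscan kinase panel screen.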

Row | SMILES | %Inh (MKNK1) | %Inh (MKNK2) | %Inh (MLCK) | %Inh (MLK1) | %Inh (MLK2) | %Inh (MLK3) | %Inh (MRCKA) | %Inh (MRCKB) | %Inh (MST1R) | %Inh (MST1) | %Inh (MST2) | %Inh (MST3) | %Inh (MST4) | %Inh (MTOR) | %Inh (MUSK) | %Inh (MYLK2) | %Inh (MYLK4) | %Inh (MYLK) | %Inh (MYO3A) | %Inh (MYO3B)
1 | COC(=O)c1c(-c2ccccc2)c2cc(C(=O)O)ccc2c(=O)n1Cc1ccccc1 | 0% | 0% | 0% | 41% | 14% | 0% | 0% | 0% | 19% | 0% | 12% | 0% | 9% | 25% | 0% | 8% | 0% | 0% | 0% | 0%
2 | O=S(=O)(c1ccc(-c2ccnc3[nH]ccc23)cc1)N1CCCC1 [GSK846226] | 14% | 46% | 4% | 0% | 0% | 0% | 0% | 0% | 16% | 0% | 4% | 14% | 0% | 12% | 0% | 3% | 62% | 22% | 10% | 0%
3 | CS(=O)(=O)c1ccc(-c2nc3n(c2-c2ccncc2)CCC3)cc1 [SKF-105942] | 9% | 6% | 0% | 0% | 0% | 1% | 14% | 2% | 19% | 0% | 0% | 0% | 0% | 0% | 12% | 0% | 4% | 17% | 25% | 77%
4 | Cc1cc(N2Cc3ccccc3C2)nc(Nc2ccc(S(=O)(=O)N3CCOCC3)cc2)n1.Cl [GSK1669917] | 0% | 0% | 0% | 0% | 0% | 15% | 1% | 0% | 0% | 0% | 0% | 0% | 0% | 9% | 0% | 0% | 0% | 12% | 0% | 0%
5 | COc1cccc(-c2cc(-c3c[nH]nc3-c3ccccn3)ccn2)c1 [GW680338] | 6% | 0% | 8% | 0% | 43% | 9% | 16% | 0% | 35% | 4% | 0% | 0% | 30% | 33% | 0% | 0% | 9% | 0% | 8% | 3%
